# Test results as given in the supplement of paper PMC8728848.
# This excerpt belongs to a sample that is enriched for the strongest signals.
# B1: UDA (Urtica dioica), P11218 (protein)
# chain: MMMRFLSAVVIMSSAMAVGLVSAQRCGSQGGGGTCPALWCCSIWGWCGDSEPYCGRTCENKCWSGERSDHRCGAAVGNPPCGQDRCCSVHGWCGGGNDYCSGSKCQYRCSSSVRGPRVALSGNSTANSIGNVVVTEPLFDQMFSHRKDCPSQGFYSYHSFLVAAESFPAFGTIGDVATRKREVAAFLAHISQATSGERSDVENPHAWGLCHINTTTVTENDFCTSSDWPCAAGKKYSPRGPIQLTHNFNYGLAGQAIGEDLIQNPDLVEKDPIISFKTALWFWMSQHDNKPSCHDIVLNANSAANRIPNKGVIGNIISRAFGHDDFAVRSSSIGFYKRYCDMLGVSYGHDLKYWFDNTPSSEFQRIQMRVAA
# Experiments:
# Assay in all cases: glycan array binding signal (z-score within array); higher = stronger binding
# Conditions in all cases: glycan notation: IUPAC condensed, linker removed
# [1] = target: Fuc(a1-2)Gal(b1-3)GalNAc(b1-3)Gal
# Procedure, shortened: (§1)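 Glycan array data were curated from 3228 arrays in the Consortium for Functional Glycomics database and kept only where the protein sequence was available. Glycan names were converted to IUPAC-condensed notation, and columns mapping to the same glycan were averaged. The binding signal is a within-array Z-score, averaged across arrays of the same protein sequence at different concentrations or buffers and across linkers. Negative Z-scores can be read as non-binding.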
# [2] = target: Fuc(a1-2)Gal(b1-3)GlcNAc(b1-3)[Gal(b1-4)GlcNAc(b1-6)]Gal(b1-4)Glc
# Procedure, shortened: as §1
# [3] = target: Fuc(a1-2)Gal(b1-3)GlcNAc6S
# Procedure, shortened: as §1
# [4] = target: Fuc(a1-2)Gal(b1-4)GlcNAc(b1-2)[Fuc(a1-2)Gal(b1-4)GlcNAc(b1-4)]Man(a1-3)[Fuc(a1-2)Gal(b1-4)GlcNAc(b1-2)Man(a1-6)]Man(b1-4)GlcNAc(b1-4)GlcNAc
# Procedure, shortened: as §1
# [5] = target: Fuc(a1-2)Gal6S(b1-3)GlcNAc
# Procedure, shortened: as §1
# [6] = target: Fuc(a1-2)[Gal(a1-3)]Gal(b1-3)GlcNAc
# Procedure, shortened: as §1
# [7] = target: Fuc(a1-2)[GalNAc(a1-3)]Gal(b1-4)GlcNAc(b1-3)Gal(b1-4)GlcNAc
# Procedure, shortened: as §1
# [8] = target: Fuc(a1-3)[Gal(b1-4)]GlcNAc(b1-2)Man(a1-3)[Fuc(a1-3)[Gal(b1-4)]GlcNAc(b1-2)Man(a1-6)]Man(b1-4)GlcNAc(b1-4)GlcNAc
# Procedure, shortened: as §1
# [9] = target: Fuc(a1-3)[GalNAc(b1-4)]GlcNAc
# Procedure, shortened: as §1
# Fuc(a1-4)GlcNAc = target: Fuc(a1-4)GlcNAc
# Procedure, shortened: as §1
# Gal(a1-3)Gal = target: Gal(a1-3)Gal
# Procedure, shortened: as §1
# [10] = target: Gal(a1-3)Gal(b1-3)GlcNAc(b1-3)GalNAc
# Procedure, shortened: as §1
# [11] = target: Gal(a1-3)Gal(b1-4)[Fuc(a1-3)]GlcNAc
# Procedure, shortened: as §1
# Gal(a1-4)Gal(b1-4)GlcNAc = target: Gal(a1-4)Gal(b1-4)GlcNAc
# Procedure, shortened: as §1
# Gal(b1-3)GalNAc(b1-3)Gal = target: Gal(b1-3)GalNAc(b1-3)Gal
# Procedure, shortened: as §1
# [12] = target: Gal(b1-3)GalNAc(b1-4)Gal(b1-4)Glc
# Procedure, shortened: as §1
# [13] = target: Gal(b1-3)GalNAc(b1-4)[Neu5Ac(a2-3)]Gal(b1-4)Glc
# Procedure, shortened: as §1
# [14] = target: Gal(b1-3)GlcNAc(a1-6)Gal(b1-4)GlcNAc
# Procedure, shortened: as §1
# [15] = target: Gal(b1-3)GlcNAc(b1-2)Man(a1-3)[Gal(b1-3)GlcNAc(b1-2)Man(a1-6)]Man(b1-4)GlcNAc(b1-4)GlcNAc
# Procedure, shortened: as §1
# [16] = target: Gal(b1-3)GlcNAc(b1-2)Man(a1-3)[Gal(b1-3)GlcNAc(b1-2)Man(a1-6)]Man(b1-4)GlcNAc(b1-4)[Fuc(a1-6)]GlcNAc
# Procedure, shortened: as §1
# [17] = target: Gal(b1-3)GlcNAc(b1-6)[Gal(b1-3)]GalNAc
# Procedure, shortened: as §1
# [18] = target: Gal(b1-3)[Neu5Ac(b2-6)]GalNAc
# Procedure, shortened: as §1
# Gal(b1-4)GlcNAc = target: Gal(b1-4)GlcNAc
# Procedure, shortened: as §1
# [19] = target: Gal(b1-4)GlcNAc(b1-2)Man(a1-3)[Man(a1-6)]Man(b1-4)GlcNAc(b1-4)GlcNAc
# Procedure, shortened: as §1
# [20] = target: Gal(b1-4)GlcNAc(b1-2)[Gal(b1-4)GlcNAc(b1-4)]Man(a1-3)[GlcNAc(b1-4)][Gal(b1-4)GlcNAc(b1-2)[Gal(b1-4)GlcNAc(b1-6)]Man(a1-6)]Man(b1-4)GlcNAc(b1-4)GlcNAc
# Procedure, shortened: as §1
# [21] = target: Gal(b1-4)GlcNAc(b1-3)Gal(b1-4)GlcNAc(b1-3)Gal(b1-4)GlcNAc(b1-3)Gal(b1-4)GlcNAc(b1-3)Gal(b1-4)GlcNAc(b1-2)Man(a1-3)[Gal(b1-4)GlcNAc(b1-3)Gal(b1-4)GlcNAc(b1-3)Gal(b1-4)GlcNAc(b1-3)Gal(b1-4)GlcNAc(b1-3)Gal(b1-4)GlcNAc(b1-2)Man(a1-6)]Man(b1-4)GlcNAc(b1-4)[Fuc(a1-6)]GlcNAc
# Procedure, shortened: as §1
# [22] = target: Gal3S(b1-4)[Fuc(a1-3)]GlcNAc
# Procedure, shortened: as §1
# GalNAc(a1-3)GalNAc = target: GalNAc(a1-3)GalNAc
# Procedure, shortened: as §1
# [23] = target: GalNAc(a1-3)GalNAc(b1-3)Gal(a1-4)Gal(b1-4)GlcNAc
# Procedure, shortened: as §1
# GlcA(b1-3)Gal = target: GlcA(b1-3)Gal
# Procedure, shortened: as §1
binder,measurement,setting,value
B1,glycan array binding signal (z-score),[1],-0.215
same,glycan array binding signal (z-score),[2],-0.109
same,glycan array binding signal (z-score),[3],-0.182
same,glycan array binding signal (z-score),[4],-0.161
same,glycan array binding signal (z-score),[5],-0.184
same,glycan array binding signal (z-score),[6],-0.167
same,glycan array binding signal (z-score),[7],-0.054
same,glycan array binding signal (z-score),[8],-0.165
same,glycan array binding signal (z-score),[9],-0.172
same,glycan array binding signal (z-score),Fuc(a1-4)GlcNAc,-0.178
same,glycan array binding signal (z-score),Gal(a1-3)Gal,-0.189
same,glycan array binding signal (z-score),[10],-0.177
same,glycan array binding signal (z-score),[11],-0.183
same,glycan array binding signal (z-score),Gal(a1-4)Gal(b1-4)GlcNAc,-0.101
same,glycan array binding signal (z-score),Gal(b1-3)GalNAc(b1-3)Gal,-0.178
same,glycan array binding signal (z-score),[12],-0.186
same,glycan array binding signal (z-score),[13],-0.189
same,glycan array binding signal (z-score),[14],-0.166
same,glycan array binding signal (z-score),[15],0.04
same,glycan array binding signal (z-score),[16],-0.156
same,glycan array binding signal (z-score),[17],-0.177
same,glycan array binding signal (z-score),[18],-0.187
same,glycan array binding signal (z-score),Gal(b1-4)GlcNAc,0.006
same,glycan array binding signal (z-score),[19],4.63
same,glycan array binding signal (z-score),[20],-0.17
same,glycan array binding signal (z-score),[21],1.52
same,glycan array binding signal (z-score),[22],-0.184
same,glycan array binding signal (z-score),GalNAc(a1-3)GalNAc,-0.191
same,glycan array binding signal (z-score),[23],-0.177
same,glycan array binding signal (z-score),GlcA(b1-3)Gal,-0.173
